# Measured values taken from PubChem BioAssay (Tox21).
# “And” between values parts separate entries of the source, which are not always exact repeats. Identical values can stand only once. Inconclusive results are not listed. A call without a number means that no potency is given here. The source holds several records for some structures; these can differ, active in one and inactive in another. The source made the active and inactive calls. Unless noted, calls follow the shape of the dose curve; as a rule, active = well fitted curve in the direction sought with a large enough effect in the repeat runs; inconclusive = weak or mixed curves; inactive = no such curve, though single readings can be large; an effect the other way counts as inactive or inconclusive.
# Tests used:
# [1] = qHTS assay to identify small molecule antagonists of the estrogen receptor alpha (ER-alpha) signaling pathway using the BG1 cell line in the presence of 0.1 nM 17-beta-estradiol - cell viability counter screen (AID 1259241); also: nearly all actives have a fitted effect of over 40% in size; also: potency is read from the fitted curve at half-maximal effect
# Outline: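 CellTiter-Fluor read (30 min, 37C) on ER-alpha/ERE-luc VM7Luc4E2 cells; 22 hr compound treatment; agonist 0.1 nM E2 final; same-well multiplex.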
# [2] = qHTS assay to identify small molecule antagonists of the androgen receptor (AR) signaling pathway using the MDA cell line in the presence of 0.5 nM R1881 - cell viability counter screen (AID 1259242); also: nearly all actives have a fitted effect of over 45% in size; also: potency is read from the fitted curve at half-maximal effect
# Outline: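 Live-cell protease fluorescence, CellTiter-Fluor, 30 min at 37C. Cells: MDA-kb2, 3,000/well, preincubated 5 hr. Compounds plus 0.5 nM R1881 final, 16 hr, 37C, 0% CO2.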
# [3] = qHTS assay to identify small molecule HDAC inhibitors (AID 1259364);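 also: wild-type HCT-116 cells with endogenous class I/II HDAC activity; top concentration of the series differs between compounds; nearly all actives have a fitted effect of over 45% in size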
# Outline: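 HCT-116 (wild type), 1,500 cells/well, overnight; compound 2 hr 37C 5% CO2; HDAC-Glo I/II reagent 30 min RT; luminescence readout.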
# [4] = qHTS assay to identify small molecule HDAC inhibitors - cell viability counter screen (AID 1259365); also: series mostly up to about 92 µM; nearly all actives have a fitted effect of over 50% in size
# Outline: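 To flag cytotoxic hits, 1,500 wild-type HCT-116 cells per well, plated the day before, receive test compounds for 2hr at 37 C before CellTiter-Glo reagent and a luminescence read.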
# [5] = qHTS assay to identify small molecule agonists of the sonic hedgehog signaling (Shh) pathway - cell viability counter screen (AID 1259366); also: nearly all actives have a fitted effect of over 50% in size; also: potency is read from the fitted curve at half-maximal effect
# Outline: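 Fluorescence from CellTiter-Fluor reports live cells in this counter screen. NIH/3T3-derived Gli1-Luc reporter cells receive test compounds for 24hr at 37C; reagent goes in at 23hr.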
# [6] = qHTS assay to identify small molecule antagonists of the sonic hedgehog signaling (Shh) pathway - cell viability counter screen (AID 1259367); also: nearly all actives have a fitted effect of over 55% in size; also: potency is read from the fitted curve at half-maximal effect
# Outline: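 Cytotoxicity was assessed in parallel with Shh reporter activity by measuring live-cell protease fluorescence (CellTiter-Fluor) in NIH/3T3 cells stably carrying Gli1-Luc, treated with compound under conditioned medium stimulation for 23 hr plus 1 hr reagent incubation.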
# [7] = qHTS assay to identify small molecule agonists of the sonic hedgehog signaling (Shh) pathway (AID 1259368; calls by dose curve;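 also: NIH/3T3-derived 3T3Gli1-Luc cells carrying a stable Gli1-driven firefly luciferase reporter; series mostly up to about 92 µM; nearly all actives have a fitted effect of over 15% in size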)
# Outline: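 Read-out: firefly luciferase luminescence from a Gli1 response element reporter stably integrated in NIH/3T3-derived 3T3Gli1-Luc cells, measured 30 min at room temperature after reagent addition. Compound exposure lasted 24 hr at 37 C, 5% CO2.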
# [8] = qHTS assay to identify small molecule antagonists of the sonic hedgehog signaling (Shh) pathway (AID 1259369; calls by dose curve; also: nearly all actives have a fitted effect of over 45% in size; also: potency is read from the fitted curve at half-maximal effect)
# Outline: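 Luminescence readout: firefly Luc under Gli1 response element in 3T3Gli1-Luc cells (NIH/3T3 clone). Antagonist mode, stimulation by conditioned medium; compound exposure 24hr at 37 C, 5% CO2.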
# [9] = target: Estrogen receptor beta (Homo sapiens) (UniProt Q92731); assay: qHTS assay to identify small molecule agonists of the estrogen receptor beta (ER-beta) signaling pathway (AID 1259377; active = well fitted activation curve with a large enough effect in the signal ratio in the repeat runs, not every such curve was filed as active; the % refers to the signal ratio)
# Estrogen receptor beta (Homo sapiens), sequence (Q92731 whole entry, looked up): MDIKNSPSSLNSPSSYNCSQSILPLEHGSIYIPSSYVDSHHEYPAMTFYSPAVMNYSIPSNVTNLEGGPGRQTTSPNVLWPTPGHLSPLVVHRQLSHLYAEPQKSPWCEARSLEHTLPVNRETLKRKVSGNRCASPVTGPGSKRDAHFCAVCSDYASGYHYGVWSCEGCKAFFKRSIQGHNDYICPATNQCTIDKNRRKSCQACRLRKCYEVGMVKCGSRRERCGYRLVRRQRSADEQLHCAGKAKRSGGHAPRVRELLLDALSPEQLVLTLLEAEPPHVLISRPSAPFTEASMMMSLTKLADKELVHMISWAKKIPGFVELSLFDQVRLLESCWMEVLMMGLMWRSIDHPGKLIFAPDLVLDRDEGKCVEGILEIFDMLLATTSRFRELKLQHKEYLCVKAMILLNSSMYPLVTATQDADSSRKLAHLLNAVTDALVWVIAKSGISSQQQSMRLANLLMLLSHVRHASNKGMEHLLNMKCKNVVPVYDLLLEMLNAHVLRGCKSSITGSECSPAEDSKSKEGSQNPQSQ
# Outline: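 Screening used GripTite ER-beta-UAS-bla cells held in 2% charcoal-stripped FBS medium. After overnight (16 hr) compound incubation at 37C, beta-lactamase activity was detected with a FRET substrate by fluorescence.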
# [10] = target: Estrogen receptor beta (Homo sapiens) (UniProt Q92731); assay: qHTS assay to identify small molecule antagonists of the estrogen receptor beta (ER-beta) signaling pathway (AID 1259378; active = well fitted inhibition curve with a large enough effect in the signal ratio in the repeat runs, not every such curve was filed as active; the % refers to the signal ratio; also: potency is read from the fitted curve at half-maximal effect)
# Outline: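 ER-beta-UAS-bla HEK293T (GripTite) cells in 2% charcoal-stripped FBS medium were preincubated 6 hr at 37C, dosed with compound, then stimulated with 1 nM E2 (final) for 16 hr; beta-lactamase reporter read by B/G FRET fluorescence after 2 hr substrate loading.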
# [11] = qHTS assay to identify small molecule agonists of the androgen receptor (AR) signaling pathway in the presence of an antagonist - cell viability counter screen (AID 1259379); also: nearly all actives have a fitted effect of over 25% in size; also: potency is read from the fitted curve at half-maximal effect
# Outline: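 Viability counter screen: CellTiter-Fluor fluorescence, measured in the same wells as the luciferase read-out. MDA-kb2 cells, 3,000/well, with nilutamide at 3.0uM final and compounds at 15 concentrations, 16 hr at 37C, 0% CO2.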
# [12] = qHTS assay to identify small molecule antagonists of the estrogen receptor beta (ER-beta) signaling pathway - cell viability counter screen (AID 1259382); also: nearly all actives have a fitted effect of over 55% in size; also: potency is read from the fitted curve at half-maximal effect
# Outline: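 Luminescent ATP read-out (CellTiter-Glo, 30 min, RT) taken in the same wells as the bla reporter assay. HEK293T ER-beta-UAS-bla cells in 2% charcoal-stripped FBS were exposed to compounds with 1nM E2 for 16 hr at 37C.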
# [13] = qHTS assay to identify small molecule agonists or antagonists of the thyroid stimulating hormone receptor (TSHR) signaling pathway - wild type cell line counter screen (AID 1259384; calls by dose curve)
# Outline: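 Wild-type HEK293 cells were plated 18 h at 37 C/5% CO2, pin-dosed with compound plus Ro20-1724 medium, held 30 min at room temperature, then given cAMP-d2 and anti-cAMP-cryptate; fluorescence was read after 1 h. Fifteen concentrations, triplicate.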
# [14] = target: Thyrotropin receptor (Homo sapiens) (UniProt P16473); assay: qHTS assay to identify small molecule antagonists of the thyroid stimulating hormone receptor (TSHR) signaling pathway (AID 1259385; calls by dose curve; also: nearly all actives have a fitted effect of over 20% in size)
# Thyrotropin receptor (Homo sapiens), sequence (P16473 whole entry, looked up): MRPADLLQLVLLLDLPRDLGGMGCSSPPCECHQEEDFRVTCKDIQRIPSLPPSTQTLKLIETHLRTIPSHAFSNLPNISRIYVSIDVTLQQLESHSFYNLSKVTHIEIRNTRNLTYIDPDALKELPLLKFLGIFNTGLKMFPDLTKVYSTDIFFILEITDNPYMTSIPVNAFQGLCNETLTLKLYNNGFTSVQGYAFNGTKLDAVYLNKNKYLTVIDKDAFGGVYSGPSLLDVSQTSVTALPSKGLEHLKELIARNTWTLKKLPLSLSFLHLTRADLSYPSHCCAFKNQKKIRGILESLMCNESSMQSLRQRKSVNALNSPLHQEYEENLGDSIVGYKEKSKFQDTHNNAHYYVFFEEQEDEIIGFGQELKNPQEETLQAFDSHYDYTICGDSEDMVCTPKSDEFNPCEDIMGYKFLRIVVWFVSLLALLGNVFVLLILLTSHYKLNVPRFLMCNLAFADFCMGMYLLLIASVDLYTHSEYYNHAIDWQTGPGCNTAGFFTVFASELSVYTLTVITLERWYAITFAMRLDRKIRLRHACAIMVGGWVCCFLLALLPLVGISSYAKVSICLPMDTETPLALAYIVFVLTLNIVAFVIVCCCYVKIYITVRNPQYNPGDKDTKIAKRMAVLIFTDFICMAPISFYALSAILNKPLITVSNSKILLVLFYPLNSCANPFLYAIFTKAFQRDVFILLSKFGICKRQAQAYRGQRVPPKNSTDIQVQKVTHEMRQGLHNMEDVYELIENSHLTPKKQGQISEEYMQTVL
# Outline: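 TSHR-HEK293 cells were plated and held 18 h at 37C/5% CO2, then given compound plus Ro20-1724 and stimulated with TSH at 1.5 ng/mL final. After 30 min at room temperature, cAMP was detected with cAMP-d2/anti-cAMP-cryptate (1 h) by fluorescence.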
# [15] = qHTS assay to identify small molecule agonists of the estrogen receptor alpha (ER-alpha) signaling pathway in the presence of an antagonist - cell viability counter screen (AID 1259386);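 also: cells exposed to compounds for 22 h at 37 °C before the viability read; nearly all actives have a fitted effect of over 30% in size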; also: potency is read from the fitted curve at half-maximal effect
# Outline: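 Read-out: CellTiter-Fluor fluorescence after 1hr reagent incubation, measured in the same wells as the luciferase readout. VM7Luc4E2 cells were exposed to 15 compound concentrations with 10.0nM ICI-182,780 for 22hr at 37C.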
# [16] = qHTS assay to identify small molecule agonists of the estrogen receptor beta (ER-beta) signaling pathway - cell viability counter screen (AID 1259380); also: nearly all actives have a fitted effect of over 30% in size; also: potency is read from the fitted curve at half-maximal effect
# Outline: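 Luminescence read-out (CellTiter-Glo, 30 min, room temp) taken in the same wells as the beta-lactamase reporter assay; ER-beta-UAS-bla HEK293T cells exposed to DMSO-dissolved compounds for 16 hr at 37C in 2% charcoal-stripped FBS medium.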
# [17] = target: Estrogen receptor (Homo sapiens) (UniProt P03372); assay: qHTS assay to identify small molecule agonists of the estrogen receptor alpha (ER-alpha) signaling pathway in the presence of an antagonist (AID 1259383; calls by dose curve; also: top concentration of the series differs between compounds; nearly all actives have a fitted effect of over 15% in size)
# Estrogen receptor (Homo sapiens), sequence (P03372 whole entry, looked up): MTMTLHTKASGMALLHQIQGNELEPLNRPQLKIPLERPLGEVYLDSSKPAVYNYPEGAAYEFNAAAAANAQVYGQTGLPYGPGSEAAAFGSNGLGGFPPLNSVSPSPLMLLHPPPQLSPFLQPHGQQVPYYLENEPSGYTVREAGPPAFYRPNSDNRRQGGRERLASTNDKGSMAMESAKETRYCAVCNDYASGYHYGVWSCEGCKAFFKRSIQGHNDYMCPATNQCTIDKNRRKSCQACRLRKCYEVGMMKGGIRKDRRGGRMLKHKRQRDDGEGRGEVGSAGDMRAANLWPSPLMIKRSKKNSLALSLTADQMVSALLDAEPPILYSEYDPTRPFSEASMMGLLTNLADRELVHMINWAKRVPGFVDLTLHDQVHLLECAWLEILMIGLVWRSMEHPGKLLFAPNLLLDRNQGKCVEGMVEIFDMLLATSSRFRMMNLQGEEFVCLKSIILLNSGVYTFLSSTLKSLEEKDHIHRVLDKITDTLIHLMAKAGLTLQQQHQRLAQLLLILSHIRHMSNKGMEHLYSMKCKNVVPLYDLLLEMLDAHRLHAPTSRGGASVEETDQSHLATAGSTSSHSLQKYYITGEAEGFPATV
# Outline: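 Luciferase luminescence (ONE-Glo, 30min at room temperature) measured in VM7Luc4E2 cells after 22hr compound exposure at 15 concentrations, with 10.0nM ICI-182,780 final present; cells express endogenous ER-alpha and carry four EREs upstream of luciferase.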
# [18] = target: Androgen receptor (Homo sapiens) (UniProt P10275); assay: qHTS assay to identify small molecule agonists of the androgen receptor (AR) signaling pathway in the presence of an antagonist (AID 1259381; calls by dose curve; also: nearly all actives have a fitted effect of over 15% in size)
# Androgen receptor (Homo sapiens), sequence (P10275 whole entry, looked up): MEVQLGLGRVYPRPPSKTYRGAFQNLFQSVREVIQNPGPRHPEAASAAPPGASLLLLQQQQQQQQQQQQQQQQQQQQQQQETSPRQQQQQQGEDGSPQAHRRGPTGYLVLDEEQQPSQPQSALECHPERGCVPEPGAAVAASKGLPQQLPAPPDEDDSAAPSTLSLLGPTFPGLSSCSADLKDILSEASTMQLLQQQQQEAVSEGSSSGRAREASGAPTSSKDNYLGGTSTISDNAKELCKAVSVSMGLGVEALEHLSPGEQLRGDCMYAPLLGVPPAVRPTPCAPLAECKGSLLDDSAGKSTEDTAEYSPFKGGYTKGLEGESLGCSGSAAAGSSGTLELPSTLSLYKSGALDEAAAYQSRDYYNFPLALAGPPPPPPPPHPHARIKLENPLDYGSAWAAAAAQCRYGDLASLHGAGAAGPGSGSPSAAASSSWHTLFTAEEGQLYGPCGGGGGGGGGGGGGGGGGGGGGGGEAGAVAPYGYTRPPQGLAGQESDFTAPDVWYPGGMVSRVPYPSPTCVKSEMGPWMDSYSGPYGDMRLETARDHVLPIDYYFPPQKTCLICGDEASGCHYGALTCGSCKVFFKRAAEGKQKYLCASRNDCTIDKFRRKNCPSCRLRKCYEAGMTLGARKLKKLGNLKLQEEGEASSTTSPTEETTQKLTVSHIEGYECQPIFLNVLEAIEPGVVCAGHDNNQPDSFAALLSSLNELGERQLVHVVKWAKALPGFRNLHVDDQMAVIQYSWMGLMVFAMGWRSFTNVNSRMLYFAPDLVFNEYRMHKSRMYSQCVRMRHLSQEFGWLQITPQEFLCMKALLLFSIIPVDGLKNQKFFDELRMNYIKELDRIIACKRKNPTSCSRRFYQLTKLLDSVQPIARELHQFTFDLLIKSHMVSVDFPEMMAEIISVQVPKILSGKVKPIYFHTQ
# Outline: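 Luciferase read-out (ONE-Glo, 30min room temperature) in MDA-kb2 MMTV-reporter cells; agonist mode run in presence of AR antagonist nilutamide, 3.0uM final. Compounds tested as 15-point series, 16hr exposure at 37C, 0% CO2.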
SMILES,Potency [1],Potency [2],Potency [3],Potency [4],Potency [5],Potency [6],Potency [7],Potency [8],Potency [9],Potency [10],Potency [11],Potency [12],Potency [13],Potency [14],Potency [15],Potency [16],Potency [17],outcome [18]
Clc1cccc(Cl)c1,inactive,inactive,inactive,inactive,inactive,inactive,inactive,inactive,inactive,inactive,inactive,inactive,inactive,inactive,inactive,,,
O=S(=O)(O)C(F)(F)C(F)(F)C(F)(F)C(F)(F)C(F)(F)C(F)(F)C(F)(F)C(F)(F)F,inactive,inactive,inactive,inactive,inactive,inactive,inactive,inactive,,,inactive,46.2 µM (active) and inactive,inactive,inactive,inactive,51.9 µM (active) and 48.6 µM (active),,
CCNCC,inactive,inactive,inactive,inactive,inactive,inactive,inactive,inactive,inactive,inactive,inactive,inactive,inactive,inactive,inactive,inactive,,
CCOP(=O)(OCC)OCC,inactive,inactive,inactive,inactive,inactive,inactive,,inactive,inactive,inactive,inactive,inactive,inactive,inactive,inactive,inactive,,
COc1ccc(CO)cc1,inactive,inactive,inactive,inactive,inactive,inactive,,inactive,inactive,inactive,inactive,inactive,inactive,inactive,inactive,inactive,,
CC1CC(=O)O1 (configuration not stated),inactive,inactive,inactive,inactive,inactive,inactive,,inactive,,,inactive,inactive,inactive,inactive,inactive,inactive,,
OC(c1ccc(Cl)cc1)(c1cncnc1)c1ccccc1Cl (configuration not stated),inactive,27.8 µM (active) and inactive,inactive,inactive,inactive,inactive,inactive,inactive,inactive,24.3 µM (active),24.8 µM (active) and inactive,62.2 µM (active) and inactive,,,inactive,49.4 µM (active),inactive,
CN(C)c1ccccc1,inactive,inactive,inactive,inactive,inactive,inactive,inactive,inactive,inactive,inactive,inactive,inactive,inactive,inactive,inactive,inactive,,
S=c1[nH]c2ccccc2[nH]1,inactive,inactive,inactive,inactive,inactive,inactive,inactive,inactive,inactive,inactive,inactive,inactive,inactive,inactive,inactive,inactive,,inactive
CCOP(=S)(OCC)OP(=S)(OCC)OCC,inactive,inactive,inactive,inactive,inactive,inactive,inactive,inactive,inactive,inactive,inactive,inactive,inactive,inactive,inactive,inactive,,inactive
CCNc1nc(Cl)nc(NC(C)(C)C#N)n1,inactive,inactive,inactive,inactive,inactive,inactive,inactive,0.685 µM (active),inactive,inactive,inactive,inactive,inactive,inactive,inactive,inactive,,
Cc1cc(Cl)ccc1N=CN(C)C,inactive,inactive,inactive,inactive,inactive,inactive,inactive,inactive,inactive,inactive,inactive,inactive,inactive,inactive,inactive,inactive,,
CCOP(=O)(O)OCC (tested in a mixture with another compound),inactive,inactive and 54 µM (active),inactive,inactive,inactive and 48.2 µM (active),inactive and 42.9 µM (active),,0.0482 µM (active),,,inactive and 27.1 µM (active),inactive and 30.4 µM (active),,,inactive and 60.6 µM (active),inactive and 48.2 µM (active),,
Nc1ccc([N+](=O)[O-])cc1N,61.1 µM (active),,inactive,inactive,,12.2 µM (active) and 19.3 µM (active),,2.43 µM (active),,,61.1 µM (active) and 30.6 µM (active),inactive,inactive,,48.5 µM (active) and 38.6 µM (active),21.7 µM (active) and inactive,,
N#CCCCCC#N,inactive,inactive,inactive,inactive,inactive,inactive,inactive,inactive,,,inactive,inactive,inactive,inactive,inactive,inactive,,
ClCC(Cl)CCl,inactive,inactive,inactive,inactive,,inactive,,inactive,,,inactive,inactive,inactive,inactive,inactive,inactive,,
